Source: PubChem (National Center for Advancing Translational Sciences (NCATS))
HCMV antiviral – human cytomegalovirus inhibition | HFF cells, HCMV-luciferase reporter, 72 h; stronger effect = lower value | activity change, negative = inhibition, % at 57.5 µM | 410,000 compounds, 4.5% hits; in the data active = activity change below about -60%; inconclusive = no clear call, values can overlap the other calls; inactive = above about -39%
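Steps: HFFs plated, 16 h 37C; compounds added; HCMV-luciferase added to MOI 1 PFU/cell; 72 h 37C; OneGlo reagent, 5 min room temperature; luminescence read, normalized to controls.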
Pf growth 48h – inhibits P. falciparum growth in the first generation, 48 h; Potency, µM (top dose mostly 28.7 µM), usual class: inhibitors; 310,000 compounds, 5.9% hits; AID 504832; P. falciparum luciferase growth in erythrocytes, 48 h
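Read-out is firefly luciferase luminescence from an integrated reporter in P. falciparum, so falling signal marks reduced parasite growth. Infected erythrocytes were at 2% hematocrit and 0.1% parasitemia (final) in Albumax-supplemented RPMI 1640.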
HCV inh – HCV inhibition; Huh7.5.1 HCVcc-Cre infection, luciferase reporter, 44 h; Potency, µM (series often up to 41.8 µM), most hits filed as inhibitors; 340,000 compounds, 3.4% hits; AID 651820
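Luciferase read-out (15 sec integration) after a 15 min room-temperature substrate step quantifies HCVcc-Cre infection. Cells, 1,000 per well, had compound added 4 h post-plating, then virus at ~0.5 moi, and were cultured 44 h.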
Pf growth 96h – inhibits malaria parasite growth, 96 h; P. falciparum luciferase reporter growth, 96 h; 320,000 compounds, 6.9% hits; Potency, µM (series often up to 28.7 µM), usual class: inhibitors
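P. falciparum expressing integrated firefly luciferase grown in erythrocytes (2% hematocrit, 0.05% parasitemia final) with compounds for 96 hours at 37 C, 5% CO2. Growth inhibition read as loss of luminescence after adding luciferase detection reagent.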
Each line names hits and unclear results; the compound was inactive in the other large screens; ! = repeats disagree. Hits are enriched below; roughly 13% of the tested compounds scored in any of these assays. Unless noted, calls come from the whole dose curve; as a rule, active = well fitted inhibition curve with a large enough effect; inconclusive = small, poorly fitted or top-dose-only effect, or another doubt; inactive = no such curve, though single readings can be large or run the other way.

CCOC(=O)[C@]12Cc3cc(C)ccc3[C@H]1N(C1CCCCC1)C(=O)c1cc(OC)ccc12	HCMV antiviral -103.5 (no result: Pf growth 48h, HCV inh, Pf growth 96h)
COc1ccc(/C=N/NC(=O)c2nc(Cl)c(Cl)c(N)c2Cl)cc1COc1ccc(F)cc1F	HCV inh 11.2µM
CCC(=O)c1ccc(OCC(O)CNCc2ccc(F)cc2)cc1 (centres undefined)	Pf growth 96h inconclusive
CCOC(=O)c1cnc2ccccc2c1Nc1cccc(C(=O)O)c1	none
O=c1[nH]c(SCc2c(F)cccc2Cl)nc2c1CCC2	none (no result: Pf growth 48h, HCV inh, Pf growth 96h)
N#C/C(=C(/O)CCl)c1nc2ccccc2[nH]1	HCMV antiviral -70.0, Pf growth 48h inconclusive, HCV inh inconclusive, Pf growth 96h 10.4µM
COc1ccc(/C=C2\N=C(c3ccccc3Cl)NC2=O)cc1	HCMV antiviral -73.3, HCV inh inconclusive
c1coc(CNc2nc(N3CCCCC3)nc3ccccc23)c1	HCMV antiviral inconclusive, Pf growth 48h 6.6µM, HCV inh inconclusive (no result: Pf growth 96h)
c1ccc(-c2ccccc2OCCCN2CCCC2)cc1	Pf growth 96h inconclusive
O=c1c2c(nc3c(-c4ccccc4)c[nH]n13)CCC2	HCV inh inconclusive
Cc1csc2c(N3CCN(C(=O)Nc4ccccc4)CC3)ncnc12	HCMV antiviral inconclusive, HCV inh inconclusive
Cc1ccc(C)c(S(=O)(=O)N2CCN(c3ncccn3)CC2)c1	Pf growth 96h inconclusive
Cc1ccc(NC(=O)c2ccc(NCCCN3CCC(C)CC3)c([N+](=O)[O-])c2)c(C)c1	HCMV antiviral inconclusive, Pf growth 48h 3.3µM, HCV inh 11µM, Pf growth 96h inconclusive
Cc1cccc(NC(=O)c2sc3nc4c(cc3c2N)CCCCCC4)c1C	HCMV antiviral -82.0 (no result: Pf growth 48h, HCV inh, Pf growth 96h)
O=C(c1ccco1)N1CCN(c2ncnc3c(-c4ccccc4)nsc23)CC1	HCV inh 22.4µM (no result: Pf growth 96h)
CCOc1ccccc1C(=O)NCC(c1cccs1)S(=O)(=O)c1ccc(F)c(C)c1 (centres undefined)	none (no result: Pf growth 48h, HCV inh, Pf growth 96h)
O=C(Nc1ccc(N2CCCCC2)cc1)C1CCCN1S(=O)(=O)c1ccc(F)cc1 (centres undefined)	none
COc1cc2c(cc1OC)CN(c1nc(-c3cccnc3)nc3ccccc13)CC2	Pf growth 48h inconclusive, HCV inh 14µM, Pf growth 96h 12µM
N#Cc1c(C(F)(F)F)cc(-c2cccs2)nc1SCC(=O)Nc1cccc(C(F)(F)F)c1	none (no result: Pf growth 48h, HCV inh, Pf growth 96h)
CCOC(=O)c1c(C)[nH]c(C)c1S(=O)(=O)N1CCC(C(=O)N2CCN(c3ccc(Cl)cc3)CC2)CC1	none (no result: Pf growth 48h, HCV inh, Pf growth 96h)
O=C(O)c1cccc(N2C(=O)/C(=C/c3ccc([N+](=O)[O-])cc3)C=C2c2ccccc2)c1	Pf growth 96h inconclusive
Cc1c2oc3c(C)ccc(C(=O)N[C@@H]4C(=O)N[C@H](C(C)C)C(=O)N5CCC[C@H]5C(=O)N(C)CC(=O)N(C)[C@@H](C(C)C)C(=O)O[C@@H]4C)c3nc-2c(C(=O)N[C@@H]2C(=O)N[C@H](C(C)C)C(=O)N3CCC[C@H]3C(=O)N(C)CC(=O)N(C)[C@@H](C(C)C)C(=O)O[C@@H]2C)c(N)c1=O	Pf growth 48h 0.0048µM, Pf growth 96h 0.0024µM (no result: HCMV antiviral, HCV inh)
Cc1cc(C)cc(N2C(=O)C=CC2=O)c1	HCV inh inconclusive (no result: Pf growth 48h, Pf growth 96h)
COc1ccc(-c2nc(SCC(=O)NCCCc3ccccc3)n[nH]2)cc1	HCMV antiviral -67 (no result: Pf growth 48h, HCV inh, Pf growth 96h)
Cc1cc(C)c(S(=O)(=O)Nc2ccc3oc4c(c3c2)CCCC4)cc1C	none (no result: Pf growth 48h, HCV inh, Pf growth 96h)
O=C(c1ccc2c(c1)N(Cc1ccc(Cl)cc1)C(=O)c1ccccc1S2=O)N1CCN(c2ccccc2F)CC1 (centres undefined)	none (no result: Pf growth 48h, HCV inh, Pf growth 96h)
COc1ccc(CCNc2ncnc3sc(C)cc23)cc1OC	HCMV antiviral -69.8, Pf growth 48h 5.22µM, HCV inh 2.24µM
Cc1cc(Cl)ccc1NC(=O)CCCn1nc(C)c2c(C)n(-c3ccccc3)nc2c1=O	none (no result: Pf growth 48h, HCV inh, Pf growth 96h)
CC1CC(C)(C)NC(C)c2ccccc21 (centres undefined)	none
Cc1ccc(-c2nnc(SCC(=O)Nc3ccc4c(c3)oc3ccccc34)n2C)c(Cl)c1	HCMV antiviral -86, HCV inh inconclusive (no result: Pf growth 48h)
O=C(COC(=O)c1ccc(O)cc1O)Nc1cc(-c2ccccc2)nn1-c1ccccc1	HCMV antiviral inconclusive, Pf growth 48h 11.7µM, Pf growth 96h 4.65µM
Cc1ccccc1OCc1nc2c3c(ncn2n1)-c1ccccc1CC31CCCC1	Pf growth 48h inconclusive, HCV inh inconclusive, Pf growth 96h 5.2µM
COC(=O)c1cc(S(=O)(=O)NCC2CCN(Cc3ccccc3F)CC2)c[nH]1	none
CC(=O)c1c(-c2ccc(Cl)cc2)c2ccccc2[nH]c1=O	HCMV antiviral inconclusive
C/C(CC(=O)Nc1cccc2c1CCCC2)=N\NC(=O)COc1ccccc1	Pf growth 96h 2.08µM
Cc1ccc(NC(=O)c2cccc(N3C(=O)C4C5C=CC(C5)C4C3=O)c2)cc1C (centres undefined)	HCMV antiviral inconclusive, Pf growth 96h 12µM
COc1ccc(CNC(=O)C2CCC(=O)N(CC3CCCCC3)C2)cc1 (centres undefined)	Pf growth 96h 2.33µM
CCOC(=O)Cc1nc2ccccc2[nH]1	Pf growth 96h 11.7µM
NC[C@H]1O[C@@H](n2ccc(N)nc2=O)[C@H](O)[C@@H]1O	HCMV antiviral -87 (no result: Pf growth 48h, HCV inh, Pf growth 96h)
